Test results reported in PubChem BioAssay (NCATS).
Results filed as inconclusive are left out. Calls of active or inactive are those of the source. Unless noted, calls come from the whole dose curve; as a rule, active = well fitted curve in the direction sought with a large enough effect; inconclusive = small, poorly fitted or top-dose-only effect, or another doubt; inactive = no such curve, though single readings can be large; an effect the other way counts as inactive or inconclusive.

Assays:
[1] = target: Lysosomal acid glucosylceramidase (Homo sapiens) (UniProt P04062); assay: Glucocerebrosidase-p2 (AID 348; in the data active = potency below about 10 µM; note: potency is the fitted concentration of half-maximal effect); conditions: purified GBA, blue fluorogenic substrate, 40 min
Method in brief: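 Compounds titrated from 0.6 nM upwards against 0.2 nM enzyme in pH 5.9 citric acid/KH2PO4, taurocholate, tween-20; blue fluorogenic substrate 80 uM, 40 min room temperature, stopped and read Ex 365/Em 440 for AC50.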

[2] = AP1 Signaling Pathway (AID 357; active = well fitted curve in either direction with a large enough effect, not every such curve was filed as active; note: % is set by controls: 0 for no effect and ±100 for the full control effect); conditions: ME-180 AP-1-bla reporter, EGF-induced, beta-lactamase ratio, 5 h; at 7.69 µM (top of the series) unless noted
Method in brief: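 ME-180 cells with beta-lactamase reporter under AP-1 response element, stimulated with EC50 EGF; compounds tested in titration series, 5 h at 37 °C. CCF4 substrate added 2.5 h at room temperature; 460/530 nm emission ratio gave %activity and AC50.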

[3] = target: Cytochrome P450 1A2 (Homo sapiens) (UniProt P05177); assay: p450-cyp1a2 (AID 410; calls by dose curve; note: potency is the fitted concentration of half-maximal effect); conditions: recombinant CYP1A2, luciferin-ME demethylation, luminescence; series mostly up to 57 µM
Method in brief: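 20nM CYP1A2 with 100uM Luciferin-ME (at Km) in 100mM KPO4; compound preincubated 10 min, NADPH regeneration added, 60 min at room temperature. Luciferin quantified by luminescence after detection reagent; normalized to 57 uM furafylline.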

[4] = NFAT Signaling Pathway (AID 444; active = well fitted curve in either direction with a large enough effect, not every such curve was filed as active;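 note: carbachol stimulus at about its EC50 of 1 µM final; % is set by controls: 0 for no effect and ±100 for the full control effect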); conditions: Jurkat NFAT-bla M1, carbachol, beta-lactamase ratio, 5 h; at 7.69 µM (top of the series) unless noted
Method in brief: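 Jurkat cells carrying an NFAT-driven β-lactamase reporter and co-transfected muscarinic M1 receptor were treated with compound plus carbachol (1 uM final, an EC50 level) for 5 h at 37 °C. CCF4 loading followed for 1 h at RT; 460/530 nm ratio gave %activity.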

[5] = Stat Signaling Pathway (AID 446; active = well fitted curve in either direction with a large enough effect, not every such curve was filed as active;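 note: ME-180 cervical cancer cells given 40 pM IL-6 alongside compound; SIE-controlled beta-lactamase reporter measured as 460/530 nm FRET emission ratio; % is set by controls: 0 for no effect and ±100 for the full control effect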); conditions: ME-180 SIE beta-lactamase reporter, IL-6 stimulated, 5 h; at 7.69 µM (top of the series) unless noted
Method in brief: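 ME-180 cells carrying a SIE-driven beta-lactamase reporter are stimulated with 40 pM IL-6 for 5 h at 37C in the presence of compound. The 460/530 nm FRET substrate ratio is read after 2.5 h at RT. Data are normalised to 300 pM IL-6 and to 125 nM JAK inhibitor controls.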

[6] = target: Glucocorticoid receptor (Homo sapiens) (UniProt P04150); assay: GR-GFP Redistribution (AID 450;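 active = compounds whose dose series gives a full or clear partial fitted curve of increased nuclear translocation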; note: potency is the fitted concentration of half-maximal effect); conditions: U2OS GR-GFP nuclear translocation, laser cytometry, 2 h
[7] = target: Glucocorticoid receptor (Homo sapiens) (UniProt P04150); assay: GR-EFC Redistribution (AID 451; calls by dose curve; note: potency is the fitted concentration of half-maximal effect); conditions: CHO-K1 GR-EFC translocation, beta-gal luminescence, 2 h
Method in brief: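 CHO-K1 cells stably expressing nuclear-localized β-gal enzyme acceptor and GR fused C-terminally to the enzyme donor fragment; ligand-driven nuclear translocation restores β-gal by complementation. Compounds titrated up to 46 uM final, 2 h at 37 °C; luminescence read.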

[8] = target: Mitogen-activated protein kinase 10 (Mus musculus) (UniProt Q61831); assay: JNK3 AlphaScreen Assay (AID 530; active = well fitted curve in either direction with a large enough effect, not every such curve was filed as active;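 note: kinase came from lysate of stimulated human HepG2 cells; signal reports phosphorylation of biotinylated GST-cJun 1-79 at Ser73 with 10 µM ATP; % is set by controls: 0 for no effect and ±100 for the full control effect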); conditions: JNK3 lysate, c-Jun phosphorylation; series mostly up to 57.1 µM
Method in brief: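 Inhibitors reduce antibody binding to phosphorylated biotin-cJun, lowering AlphaScreen luminescence. Lysates from HepG2 cells pre-activated by IL-1beta plus TNF-alpha supplied JNK3; compounds were titrated.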

[9] = target: 3',5'-cyclic-AMP phosphodiesterase 4B (Homo sapiens) (UniProt Q07343); assay: qHTS Assay for Inhibitors of PDE-IV (AID 607; active = well fitted activation curve with a large enough effect in the main read-out, with a control signal flat, not every such curve was filed as active; note: % of control where 0% means no effect); conditions: HEK293 ACTOne CNG channel cells, membrane potential fluorescence; series mostly up to 22.9 µM
Method in brief: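 HEK293 ACTOne cells with CNG channel (1000/well), endogenous PDE4; membrane potential dye, compounds up to 22.9 uM final. Fluorescence Ex 535/Em 590; RO 20-1724 (100 uM final) as reference.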

[10] = target: Cytochrome P450 3A4 (Homo sapiens) (UniProt P08684); assay: qHTS Assay for Activators of Cytochrome P450 3A4 (AID 885); conditions: recombinant CYP3A4, Luciferin-PPXE luminescence, 60 min; series mostly up to 57.1 µM; note: nearly all actives have a fitted effect of over 65% in size
Method in brief: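 Human CYP3A4 (20 nM) with Luciferin-PPXE at 25 uM (its KM) in 200 mM KPO4; 10 min compound preincubation, then NADPH regeneration and 60 min reaction at RT. Luciferin read by luminescence; normalized to 57 uM ketoconazole full inhibition.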

[11] = Confirmation and Secondary Assay for Modulators of Hemoglobin Beta Chain Splicing at IVS2 654 locus (AID 910); conditions: HeLa EGFP-654 splicing reporter, GFP fluorescence, 48 h; series mostly up to 38.3 µM;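 note: per-well total GFP intensity by laser scanning cytometry after 2-day treatment; % of control where 0% means no effect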
Method in brief: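 HeLa cells stably carrying EGFP interrupted by mutant beta-globin IVS2-654 intron (CMV-driven) were treated with compound for 2 days at 37C; corrected splicing was scored as total peak GFP intensity per well (488 nm excitation, 500-520 nm emission).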

[12] = qHTS Assay for Identification of Small Molecule Agonists for Hypoxia Response Element Signaling Pathway (AID 914; active = well fitted activation curve with a large enough effect in the signal ratio, with a control signal flat, not every such curve was filed as active; the % refers to the signal ratio; note: % of control where 0% means no effect); conditions: ME-180 (cervical carcinoma) HRE-bla reporter, beta-lactamase ratio, CoCl2, 17 h; activation: stronger effect = higher value
Method in brief: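 In Opti-MEM containing 0.5% dialyzed FBS and 10 mM HEPES, ME-180 HRE-bla cells received a compound titration and EC50 CoCl2. They were incubated 17 hours, then CCF4-loaded 2.5 hours at room temperature before ratio reading.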

[13] = Confirmation and Secondary Assay for Modulators of Hemoglobin Beta Chain Splicing at IVS2 705 locus (AID 930); conditions: HeLa EGFP-705 splicing reporter, GFP fluorescence, 48 h; series mostly up to 38.3 µM;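 note: HeLa cells stably expressing the EGFP-705 splicing reporter; GFP fluorescence per well restored by corrected splicing of the IVS2-705 intron in EGFP; % of control where 0% means no effect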
Method in brief: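 Per-well GFP, captured at 1 x 8 µm resolution with 488 nm excitation, served as the read-out for HeLa EGFP-705 cells incubated 2 days with test compound versus DMSO.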

[14] = qHTS Assay for Lipid Storage Modulators (AID 1519; calls by dose curve); conditions: Drosophila S3 cells, BODIPY lipid droplet/cell ratio, laser cytometry, cells loaded with oleic acid; for activity change, negative = inhibition: at 57.5 µM (top of the series)
Method in brief: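 Cells seeded at 5,000 per well were treated with compounds over a concentration series and loaded with oleic acid (400 uM, as added). Lipid droplet fluorescence (488 nm excitation, 500-530 nm channel) was read by laser-scanning cytometry and normalized to 20 uM Triacsin C.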

[15] = target: Ubiquitin carboxyl-terminal hydrolase 1 (Homo sapiens) (UniProt O94782); assay: Inhibitors of USP1/UAF1: Pilot qHTS (AID 504865); conditions: purified USP1/UAF1, Ub-rhodamine cleavage fluorescence; series mostly up to 54.9 µM;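 note: rhodamine fluorescence freed from ubiquitin-rhodamine substrate followed over time; top concentration of the series differs between compounds; % is set by controls: 0 for no effect and ±100 for the full control effect; nearly all actives have a fitted effect of over 35% in size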
Method in brief: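 Kinetic fluorescence assay: 1nM USP1/UAF1, 15 min compound preincubation, then 150nM Ub-Rho; 480/540 nm.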

[16] = Primary qHTS for small molecule stabilizers of the endoplasmic reticulum resident proteome: Secreted ER Calcium Modulated Protein (SERCaMP) assay (AID 1508630); conditions: SH-SY5Y GLuc-SERCaMP (Gaussia luciferase released on ER calcium loss) secretion, thapsigargin, luminescence; series mostly up to 38.4 µM; note: % is set by controls: 0 for no effect and ±100 for the full control effect
Method in brief: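 GLuc-SERCaMP-expressing SH-SY5Y cells, pretreated 16 h with compound, are challenged with thapsigargin to empty ER calcium stores; after 4 h, coelenterazine is added directly to the medium and luminescence is imaged.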

[17] = target: Cytochrome P450 2C19 (Homo sapiens) (UniProt P33261); assay: qHTS Assay for Inhibitors and Substrates of Cytochrome P450 2C19 (AID 899); conditions: recombinant CYP2C19, luciferin-H EGE luminescence; series mostly up to 57.1 µM; note: potency is the fitted concentration of half-maximal effect; nearly all actives have a fitted effect of over 60% in size
Method in brief: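 NADPH-dependent conversion of Luciferin-H EGE (10uM, at KM) by 5nM enzyme in 50mM KPO4, 60 min at 37C following 10 min compound preincubation. Stopped with luciferin detection buffer; luminescence read after 20 min.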

[18] = measured here: cell count channel max response
[19] = measured here: lipid channel max response

Cytochrome P450 3A4 (Homo sapiens), sequence (P08684 whole entry, looked up): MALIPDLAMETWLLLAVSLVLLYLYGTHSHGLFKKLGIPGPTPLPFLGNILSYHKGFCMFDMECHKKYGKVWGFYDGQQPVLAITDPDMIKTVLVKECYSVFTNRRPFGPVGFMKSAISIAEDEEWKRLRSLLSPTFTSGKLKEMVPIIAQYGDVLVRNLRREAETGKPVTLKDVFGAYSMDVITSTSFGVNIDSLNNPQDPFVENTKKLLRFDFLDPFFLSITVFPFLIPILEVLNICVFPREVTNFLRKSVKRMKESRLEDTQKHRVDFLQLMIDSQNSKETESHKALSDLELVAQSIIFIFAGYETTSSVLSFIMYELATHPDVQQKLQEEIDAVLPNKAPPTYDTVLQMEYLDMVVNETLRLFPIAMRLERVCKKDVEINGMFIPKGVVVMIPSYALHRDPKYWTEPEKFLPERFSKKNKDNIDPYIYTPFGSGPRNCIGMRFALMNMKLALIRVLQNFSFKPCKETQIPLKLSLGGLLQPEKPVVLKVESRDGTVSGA
Ubiquitin carboxyl-terminal hydrolase 1 (Homo sapiens), sequence (O94782 whole entry, looked up): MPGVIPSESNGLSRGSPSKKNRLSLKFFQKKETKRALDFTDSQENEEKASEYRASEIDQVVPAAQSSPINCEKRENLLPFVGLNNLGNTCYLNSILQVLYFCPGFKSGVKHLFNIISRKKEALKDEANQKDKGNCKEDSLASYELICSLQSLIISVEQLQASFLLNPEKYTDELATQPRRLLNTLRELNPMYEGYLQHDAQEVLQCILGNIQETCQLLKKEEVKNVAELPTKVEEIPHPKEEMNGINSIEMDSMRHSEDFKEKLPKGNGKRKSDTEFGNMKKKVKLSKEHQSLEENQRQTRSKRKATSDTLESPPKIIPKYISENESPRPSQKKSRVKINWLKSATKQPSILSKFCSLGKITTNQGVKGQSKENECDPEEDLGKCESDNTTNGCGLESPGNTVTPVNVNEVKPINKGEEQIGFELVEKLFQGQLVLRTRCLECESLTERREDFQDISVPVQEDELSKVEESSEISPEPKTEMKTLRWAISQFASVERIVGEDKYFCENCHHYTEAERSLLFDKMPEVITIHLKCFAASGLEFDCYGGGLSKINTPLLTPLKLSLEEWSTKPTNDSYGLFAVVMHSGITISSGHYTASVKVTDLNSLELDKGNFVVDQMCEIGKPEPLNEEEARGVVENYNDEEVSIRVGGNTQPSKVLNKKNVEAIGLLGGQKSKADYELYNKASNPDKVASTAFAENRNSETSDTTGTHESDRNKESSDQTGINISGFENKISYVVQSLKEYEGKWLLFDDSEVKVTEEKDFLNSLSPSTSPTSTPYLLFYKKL
Lysosomal acid glucosylceramidase (Homo sapiens), sequence (P04062 whole entry, looked up): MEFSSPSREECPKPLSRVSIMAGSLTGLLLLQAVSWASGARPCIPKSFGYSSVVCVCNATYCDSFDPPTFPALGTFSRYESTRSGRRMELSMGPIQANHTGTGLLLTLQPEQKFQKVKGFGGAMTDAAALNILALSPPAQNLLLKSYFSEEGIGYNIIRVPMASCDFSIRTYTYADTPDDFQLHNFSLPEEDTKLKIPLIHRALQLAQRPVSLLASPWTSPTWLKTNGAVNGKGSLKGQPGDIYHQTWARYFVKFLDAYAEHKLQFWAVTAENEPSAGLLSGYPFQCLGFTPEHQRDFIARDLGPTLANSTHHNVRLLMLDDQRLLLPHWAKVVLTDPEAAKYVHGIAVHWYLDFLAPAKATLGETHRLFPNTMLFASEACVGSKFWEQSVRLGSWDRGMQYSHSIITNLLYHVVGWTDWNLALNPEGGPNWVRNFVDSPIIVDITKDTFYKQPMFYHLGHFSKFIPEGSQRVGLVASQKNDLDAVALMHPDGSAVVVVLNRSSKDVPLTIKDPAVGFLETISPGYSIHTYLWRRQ
Cytochrome P450 1A2 (Homo sapiens), sequence (P05177 whole entry, looked up): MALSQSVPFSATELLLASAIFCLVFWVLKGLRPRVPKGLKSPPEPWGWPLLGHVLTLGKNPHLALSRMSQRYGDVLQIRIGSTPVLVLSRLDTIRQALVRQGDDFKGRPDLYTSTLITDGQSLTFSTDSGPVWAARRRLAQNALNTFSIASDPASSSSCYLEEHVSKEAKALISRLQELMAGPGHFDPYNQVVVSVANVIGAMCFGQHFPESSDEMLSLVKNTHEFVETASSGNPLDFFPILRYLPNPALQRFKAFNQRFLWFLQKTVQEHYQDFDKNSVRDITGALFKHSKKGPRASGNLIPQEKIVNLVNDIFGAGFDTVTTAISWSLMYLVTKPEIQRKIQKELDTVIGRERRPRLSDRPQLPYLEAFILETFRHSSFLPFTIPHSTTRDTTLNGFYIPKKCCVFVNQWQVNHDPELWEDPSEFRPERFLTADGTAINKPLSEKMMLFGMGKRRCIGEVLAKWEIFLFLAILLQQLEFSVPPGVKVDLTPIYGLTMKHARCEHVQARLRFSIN
3',5'-cyclic-AMP phosphodiesterase 4B (Homo sapiens), sequence (Q07343 whole entry, looked up): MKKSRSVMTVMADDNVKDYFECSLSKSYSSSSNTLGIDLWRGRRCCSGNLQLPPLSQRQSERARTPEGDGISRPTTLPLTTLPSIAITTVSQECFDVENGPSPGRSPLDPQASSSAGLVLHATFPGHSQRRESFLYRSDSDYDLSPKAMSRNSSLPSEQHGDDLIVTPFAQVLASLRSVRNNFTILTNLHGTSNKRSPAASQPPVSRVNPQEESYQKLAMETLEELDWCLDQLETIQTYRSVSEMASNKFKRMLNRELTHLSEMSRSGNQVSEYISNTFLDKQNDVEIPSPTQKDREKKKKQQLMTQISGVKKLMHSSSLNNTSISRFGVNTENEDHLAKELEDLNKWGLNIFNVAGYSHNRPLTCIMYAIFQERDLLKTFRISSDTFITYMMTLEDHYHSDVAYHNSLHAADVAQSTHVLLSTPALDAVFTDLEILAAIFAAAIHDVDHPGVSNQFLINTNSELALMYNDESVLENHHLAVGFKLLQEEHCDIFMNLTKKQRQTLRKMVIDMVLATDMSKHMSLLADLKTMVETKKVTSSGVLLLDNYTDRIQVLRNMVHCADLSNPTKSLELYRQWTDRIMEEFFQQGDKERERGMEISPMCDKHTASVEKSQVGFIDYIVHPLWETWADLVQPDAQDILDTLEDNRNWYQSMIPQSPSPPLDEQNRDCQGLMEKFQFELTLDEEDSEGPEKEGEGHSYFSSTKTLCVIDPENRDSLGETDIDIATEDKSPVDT
Glucocorticoid receptor (Homo sapiens), sequence (P04150 whole entry, looked up, the tested form may be a part): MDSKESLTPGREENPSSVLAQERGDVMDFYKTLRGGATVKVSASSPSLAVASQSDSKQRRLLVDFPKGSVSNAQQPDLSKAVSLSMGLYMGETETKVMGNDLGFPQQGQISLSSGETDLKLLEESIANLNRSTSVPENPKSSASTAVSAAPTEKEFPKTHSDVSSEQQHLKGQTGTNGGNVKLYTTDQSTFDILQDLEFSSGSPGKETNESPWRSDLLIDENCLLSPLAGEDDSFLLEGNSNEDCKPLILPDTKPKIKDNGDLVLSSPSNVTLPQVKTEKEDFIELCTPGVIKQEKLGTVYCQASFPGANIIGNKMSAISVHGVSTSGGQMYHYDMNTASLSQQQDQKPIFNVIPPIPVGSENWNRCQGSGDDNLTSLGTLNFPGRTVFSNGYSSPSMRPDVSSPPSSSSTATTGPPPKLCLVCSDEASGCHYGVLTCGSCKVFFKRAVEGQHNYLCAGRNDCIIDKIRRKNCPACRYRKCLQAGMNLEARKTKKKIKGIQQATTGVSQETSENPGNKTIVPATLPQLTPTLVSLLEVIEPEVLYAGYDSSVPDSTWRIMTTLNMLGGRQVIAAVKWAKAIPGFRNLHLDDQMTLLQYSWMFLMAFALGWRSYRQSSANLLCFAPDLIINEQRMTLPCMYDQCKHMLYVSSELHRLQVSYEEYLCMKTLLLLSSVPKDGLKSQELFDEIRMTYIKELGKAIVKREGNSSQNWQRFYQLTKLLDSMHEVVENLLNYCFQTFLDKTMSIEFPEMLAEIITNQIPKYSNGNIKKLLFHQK
Cytochrome P450 2C19 (Homo sapiens), sequence (P33261 whole entry, looked up): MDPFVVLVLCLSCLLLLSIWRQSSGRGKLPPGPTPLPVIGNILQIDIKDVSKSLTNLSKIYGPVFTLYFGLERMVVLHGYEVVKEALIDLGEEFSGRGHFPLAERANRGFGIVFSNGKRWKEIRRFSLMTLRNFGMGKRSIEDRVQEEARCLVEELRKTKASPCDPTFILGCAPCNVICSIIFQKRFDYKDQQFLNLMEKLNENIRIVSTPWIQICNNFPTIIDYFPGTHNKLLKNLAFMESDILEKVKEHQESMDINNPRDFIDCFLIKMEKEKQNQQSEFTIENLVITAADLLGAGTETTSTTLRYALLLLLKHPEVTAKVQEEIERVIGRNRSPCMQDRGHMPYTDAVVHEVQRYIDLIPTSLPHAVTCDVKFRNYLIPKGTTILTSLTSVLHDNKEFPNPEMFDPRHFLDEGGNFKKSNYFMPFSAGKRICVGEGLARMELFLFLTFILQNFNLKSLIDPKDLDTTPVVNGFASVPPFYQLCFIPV

SMILES	Potency [1]	activity change, negative = inhibition [2]	Potency [3]	activity change, negative = inhibition [4]	activity, negative = inhibition [5]	Potency [6]	Potency [7]	outcome [8]	Potency [9]	Potency [10]	outcome [11]	activation [12]	outcome [13]	activity change, negative = inhibition [14]	max response [14, 18] [%]	max response [14, 19] [%]	Potency [15]	Potency [16]	Potency [17]
COCCNc1nc(-c2ccccc2CN(C)C)nc2ccccc12	> 11.4 µM (inactive)	4.08% (inactive)	10 µM (active)	-0.773% (inactive)	10% (inactive)	> 46 µM (inactive)	> 46 µM (inactive)	inactive	inactive	inactive	inactive	2.67% (inactive)	inactive	3.16% (inactive)	2.38	6.21	inactive	inactive	
CN(C)c1ccnc(-c2ccccc2C(F)(F)F)n1	> 11.4 µM (inactive)	24.2% (inactive)	7.94 µM (active)	6.88% (inactive)	1.29% (inactive)	> 46 µM (inactive)	> 46 µM (inactive)	inactive	inactive		inactive		inactive	5.14% (inactive)	11.7	18.9	inactive	inactive	
COc1ccccc1-c1nccc(NCc2cnc(C)cn2)n1	> 11.4 µM (inactive)	6.33% (inactive)	12.6 µM (active)	2.9% (inactive)	18.3% (inactive)	> 46 µM (inactive)	> 46 µM (inactive)	inactive	inactive	inactive	inactive	3.22% (inactive)	inactive	11.7% (inactive)	16.8	27.7	inactive	inactive	
COc1ccccc1CNc1ncncc1-c1cccc(C#N)c1	> 11.4 µM (inactive)	-6.51% (inactive)	10 µM (active)	-5.86% (inactive)	-0.225% (inactive)	> 46 µM (inactive)	> 46 µM (inactive)	inactive	inactive	inactive	inactive	-9.43% (inactive)	inactive	6.39% (inactive)	-8.3	8.29	inactive	inactive	3.16 µM (active)
Cc1noc(C)c1-c1cc(N(C)C)ncn1	> 11.4 µM (inactive)	10% (inactive)	3.16 µM (active)	9.29% (inactive)	16% (inactive)	> 46 µM (inactive)	> 46 µM (inactive)	inactive	inactive		inactive	0.655% (inactive)	inactive	8.35% (inactive)	3.97	11.9	inactive	inactive	
Cc1cnc(CNc2ccnc(-c3ccccc3Cl)n2)cn1	> 11.4 µM (inactive)	-1.45% (inactive)	12.6 µM (active)	-3.33% (inactive)	7.09% (inactive)	> 46 µM (inactive)	> 46 µM (inactive)	inactive	inactive	inactive	inactive		inactive	7.03% (inactive)	7.84	16.2	inactive	inactive	
